The target of one experiment is FCHSD2. As to the kind of experiment: pooled miR-30 sensor sort-seq; sequence = guide strand. The following applies: shRNA.
As to TTTCTGATTCTAACTGTCGGCT, the sensor-assay potency score (higher = more potent) was -0.5.
In turn, TGCTTTAGCAGGTCCAACCGGG gave a sensor-assay potency score (higher = more potent) of -0.504.
Same read-out and setting: in the case of TAGGAATAAACAACTTTGCAGG it was -0.656; in that of TTTAAGCTTCTCACTGTCCTTG, 0.228; in that of TTCGGTATCTGCATTAAGCGAG, 0.0519.
Same read-out and setting: the result for TTTAGCTAAATCTTTCACTGTC reads 1.33; that for TTATCTTCAAACTCTTCGCCTT, -0.0794; that for TAACTTTACACTTGCCTTCTGT, -0.129.
In turn, TATCTTCAAACTCTTCGCCTTC yielded a sensor-assay potency score (higher = more potent) of -0.452.
On the same count and under the same terms, in the case of TTCTGTTCTAGCTCTGCTCGGC it was -0.12; in that of TTTTCTTGCAAAAACAGCTGAA, -0.0894.
The same measure, in the same setting: in the case of TAGCTTTGGAATTACACTCAGA it was -0.799.

The target in a further experiment is FCRL4. The experiment is described as above. To be noted: shRNA.
In turn, TTGCATAGAACTGAAATCCATT displayed a sensor-assay potency score (higher = more potent) of -0.778.
On the same count and under the same terms, in the case of TATTTGAACTTGCTTGTGGGAT it was -0.378; in that of TAGACAACTGAGACATCCTTAT, -0.682.
On the same count and under the same terms, in the case of TTCTCTGTTGCATAGAACTGAA it was -0.545; in that of TACATCAACATACAACGACTGA, -0.697; in that of TAGAGCTGATCTTTCCAGCTGA, 0.365.
On the same count and under the same terms, the result for TTATTTTGAAATTTGATCTAAA reads -0.106; that for TTATTTGAACTTGCTTGTGGGA, -0.64; that for TAGAACTGAAATCCATTGCAAG, -0.914.
Regarding TAGGCTGAGAGTCTGTAGCTTT, the sensor-assay potency score (higher = more potent) is 0.173.
Still for that read-out and setting: in the case of TGTTATTTGAACTTGCTTGTGG it was 0.392; in that of TTATCCTCTAGAAGTGTCCTGG, 0.145.

The target of the next experiment is FER1L6. The experiment is described as above. The following applies: shRNA.
As to TTAGTCAACAGTTTTGATCTTC, the sensor-assay potency score (higher = more potent) is 0.643.
On the same count and under the same terms, in the case of TTTTCTGGTACAATCTCCGGGG it was 0.181.
TAAAATGACATCTTCAGTGTTC: the sensor-assay potency score (higher = more potent) was 0.481.
In turn, TTTTTCTGGTACAATCTCCGGG displayed a sensor-assay potency score (higher = more potent) of 0.00268.
The same measure, in the same setting: in the case of TTCTTCTATACTTTCTTCCAGG it was -0.684; in that of TTTGTCTCCATCCTGTTCGTTG, -0.562; in that of TAGCGAATCTGAAATATCGTGC, 0.395.
TTGACTATCTTTCGCAGCCTTG gave a sensor-assay potency score (higher = more potent) of -0.891.
TTCTTCTGCTGTAACTAGGTGG yielded a sensor-assay potency score (higher = more potent) of -0.362.
Same read-out and setting: in the case of TAACTTTTTCTTCTGCTGCTGA it was 0.239.
Same read-out and setting: the result for TTGCTTGCACAGACCAACCAGC reads -0.415; that for TAGAGTCTCACATAGAATCTGG, -0.448.

Another experiment concerns the target FEZ1. The experiment is described as above. To be noted: shRNA.
As for ATGAACCATAGAAACACTGGGG, the sensor-assay potency score (higher = more potent) was -0.474.
The same measure, in the same setting: in the case of TGAACCATAGAAACACTGGGGC it was 0.345; in that of TAGTCTTAAGAGTATAAGCTGT, -0.799.

The record behind these values is the OligoGym collection.
Also: reference of the scale not given here.
